Measurements published in PubChem BioAssay (Tox21).
Values joined by “and” are separate entries in the source; they are usually repeats but may differ in a detail not shown here. Equal values may be shown once. Inconclusive results are not listed. Where a call stands in place of a potency, no number is given. Where a structure was tested more than once in an assay, its records may differ in their call. Active and inactive are the calls of the source. Unless noted, calls come from the whole dose curve; as a rule, active = well fitted curve in the direction sought with a large enough effect in the repeat runs; inconclusive = weak or mixed curves; inactive = no such curve, though single readings can be large; an effect the other way counts as inactive or inconclusive.

Test: qHTS assay to identify small molecule antagonists of the TGF-beta/Smad signaling pathway - cell viability counter screen (AID 1346824); note: nearly all actives have a fitted effect of over 50% in size; note: potency is the fitted concentration of half-maximal effect
Conditions: SBE-bla HEK293T viability, CellTiter-Glo luminescence; series mostly up to 76.8 µM
Method in brief: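 SBE-bla HEK 293T cells, incubated overnight, then compound plus 0.25 ng/mL TGF-beta1 (stock added) for 5 hr at 37 C. Viability was read in the same wells by CellTiter-Glo luminescence after 30 min at room temperature.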

SMILES | Potency
O=C(O)CC(O)C(=O)O (configuration not stated) | inactive
CCOc1ccc(NC(C)=O)cc1 | inactive
CC(C)C(=O)Nc1ccc([N+](=O)[O-])c(C(F)(F)F)c1 | inactive
NC(=O)c1cccnc1 | inactive
COc1ccc(C(Cl)=C(c2ccc(OC)cc2)c2ccc(OC)cc2)cc1 | inactive
C=C(C)C(=O)OCC(C)O (configuration not stated) | inactive
O=CC(=O)c1ccccc1 | inactive
O=c1[nH]cc(F)c(=O)[nH]1 | inactive
NS(=O)(=O)c1cc2c(cc1Cl)NCNS2(=O)=O | inactive
CN(C)CCOC(C)(c1ccccc1)c1ccccn1 (configuration not stated) | inactive
CC(C)NCC(O)c1ccc(O)c(O)c1 (configuration not stated) | inactive
Cc1cn([C@H]2C=C[C@@H](CO)O2)c(=O)[nH]c1=O | inactive
CCc1nc(N)nc(N)c1-c1ccc(Cl)cc1 | inactive
C/C=C/C=C/C(=O)O | inactive
Nc1c(N=Nc2ccc(-c3ccc(N=Nc4cc(S(=O)(=O)O)c5ccccc5c4N)cc3)cc2)cc(S(=O)(=O)O)c2ccccc12 | inactive
Nc1c2c(nc3ccccc13)CCCC2 | inactive
O=S1(=O)OC(c2ccc(O)cc2)(c2ccc(O)cc2)c2ccccc21 | inactive
CCCCCCCC(=O)OCC(COC(=O)CCCCCCC)OC(=O)CCCCCCC | inactive
NS(=O)(=O)O | inactive
Cc1c(C(=O)O)c(O)cc2c1C(=O)c1c(O)c([C@@H]3O[C@H](CO)[C@@H](O)[C@H](O)[C@H]3O)c(O)c(O)c1C2=O | inactive
CCCCCCCCCCCCCCCC[N+](C)(C)Cc1ccccc1 | 56.7 µM (active) and 49.8 µM (active)
CC1(C)O[C@@H]2C[C@H]3[C@@H]4CCC5=CC(=O)C=C[C@]5(C)[C@@]4(F)[C@@H](O)C[C@]3(C)[C@]2(C(=O)CO)O1 | inactive
Nc1ccc(S(N)(=O)=O)cc1 | inactive
CN(C)CCOC(c1ccccc1)c1ccccc1 | inactive
CCCCOC(=O)c1ccc(O)cc1 | inactive
NC1CCCCC1 | inactive
CCN(CC)C(=O)c1cccc(C)c1 | inactive
CNNCc1ccc(C(=O)NC(C)C)cc1 | inactive
OC[C@H]1O[C@H](O[C@]2(CCl)O[C@H](CCl)[C@@H](O)[C@@H]2O)[C@H](O)[C@@H](O)[C@H]1Cl | inactive

Test: qHTS assay to identify small molecule agonists of the TGF-beta/Smad signaling pathway - cell viability counter screen (AID 1346829); note: nearly all actives have a fitted effect of over 45% in size; note: potency is the fitted concentration of half-maximal effect
Conditions: SBE-bla HEK293T viability, CellTiter-Glo luminescence, 5 h; series mostly up to 76.8 µM
Method in brief: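 Compound-treated SBE-bla HEK 293T cells (5 hr, 37 C) were assessed for viability with CellTiter-Glo in parallel with the reporter read.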

SMILES | Potency
O=C(O)CC(O)C(=O)O (configuration not stated) | inactive
CCOc1ccc(NC(C)=O)cc1 | inactive
CC(C)C(=O)Nc1ccc([N+](=O)[O-])c(C(F)(F)F)c1 | inactive
NC(=O)c1cccnc1 | inactive
COc1ccc(C(Cl)=C(c2ccc(OC)cc2)c2ccc(OC)cc2)cc1 | inactive
C=C(C)C(=O)OCC(C)O (configuration not stated) | inactive
O=CC(=O)c1ccccc1 | inactive
O=c1[nH]cc(F)c(=O)[nH]1 | inactive
NS(=O)(=O)c1cc2c(cc1Cl)NCNS2(=O)=O | inactive
CN(C)CCOC(C)(c1ccccc1)c1ccccn1 (configuration not stated) | inactive
CC(C)NCC(O)c1ccc(O)c(O)c1 (configuration not stated) | inactive
Cc1cn([C@H]2C=C[C@@H](CO)O2)c(=O)[nH]c1=O | inactive
CCc1nc(N)nc(N)c1-c1ccc(Cl)cc1 | inactive and 16.9 µM (active)
C/C=C/C=C/C(=O)O | inactive
Nc1c(N=Nc2ccc(-c3ccc(N=Nc4cc(S(=O)(=O)O)c5ccccc5c4N)cc3)cc2)cc(S(=O)(=O)O)c2ccccc12 | inactive
Nc1c2c(nc3ccccc13)CCCC2 | inactive
O=S1(=O)OC(c2ccc(O)cc2)(c2ccc(O)cc2)c2ccccc21 | inactive
CCCCCCCC(=O)OCC(COC(=O)CCCCCCC)OC(=O)CCCCCCC | inactive
NS(=O)(=O)O | inactive
Cc1c(C(=O)O)c(O)cc2c1C(=O)c1c(O)c([C@@H]3O[C@H](CO)[C@@H](O)[C@H](O)[C@H]3O)c(O)c(O)c1C2=O | inactive
CCCCCCCCCCCCCCCC[N+](C)(C)Cc1ccccc1 | 45 µM (active) and 39.6 µM (active) and 19 µM (active)
CC1(C)O[C@@H]2C[C@H]3[C@@H]4CCC5=CC(=O)C=C[C@]5(C)[C@@]4(F)[C@@H](O)C[C@]3(C)[C@]2(C(=O)CO)O1 | inactive
Nc1ccc(S(N)(=O)=O)cc1 | inactive
CN(C)CCOC(c1ccccc1)c1ccccc1 | inactive
CCCCOC(=O)c1ccc(O)cc1 | inactive
NC1CCCCC1 | inactive
CCN(CC)C(=O)c1cccc(C)c1 | inactive
CNNCc1ccc(C(=O)NC(C)C)cc1 | inactive
OC[C@H]1O[C@H](O[C@]2(CCl)O[C@H](CCl)[C@@H](O)[C@@H]2O)[C@H](O)[C@@H](O)[C@H]1Cl | inactive

Test: qHTS assay to identify small molecule agonists of the TGF-beta/Smad signaling pathway (AID 1346859; active = well fitted activation curve with a large enough effect in the signal ratio in the repeat runs, not every such curve was filed as active; the % refers to the signal ratio)
Conditions: SBE-bla HEK293T, TGF-beta/Smad beta-lactamase reporter, 5 h; series mostly up to 76.8 µM
Method in brief: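 SBE-bla HEK293T cells plated overnight, then compound exposure for 5 h at 37 C. Beta-lactamase reporter read with LiveBLAzer B/G FRET substrate after 2 h at room temperature, fluorescence at 405 nm excitation, 460/530 nm emission.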

SMILES | outcome
O=C(O)CC(O)C(=O)O (configuration not stated) | inactive
CCOc1ccc(NC(C)=O)cc1 | inactive
CC(C)C(=O)Nc1ccc([N+](=O)[O-])c(C(F)(F)F)c1 | inactive
NC(=O)c1cccnc1 | inactive
COc1ccc(C(Cl)=C(c2ccc(OC)cc2)c2ccc(OC)cc2)cc1 | inactive
C=C(C)C(=O)OCC(C)O (configuration not stated) | inactive
O=CC(=O)c1ccccc1 | inactive
O=c1[nH]cc(F)c(=O)[nH]1 | inactive
NS(=O)(=O)c1cc2c(cc1Cl)NCNS2(=O)=O | inactive
CN(C)CCOC(C)(c1ccccc1)c1ccccn1 (configuration not stated) | inactive
CC(C)NCC(O)c1ccc(O)c(O)c1 (configuration not stated) | inactive
Cc1cn([C@H]2C=C[C@@H](CO)O2)c(=O)[nH]c1=O | inactive
CCc1nc(N)nc(N)c1-c1ccc(Cl)cc1 | inactive
C/C=C/C=C/C(=O)O | inactive
Nc1c(N=Nc2ccc(-c3ccc(N=Nc4cc(S(=O)(=O)O)c5ccccc5c4N)cc3)cc2)cc(S(=O)(=O)O)c2ccccc12 | inactive
Nc1c2c(nc3ccccc13)CCCC2 | inactive
O=S1(=O)OC(c2ccc(O)cc2)(c2ccc(O)cc2)c2ccccc21 | inactive
CCCCCCCC(=O)OCC(COC(=O)CCCCCCC)OC(=O)CCCCCCC | inactive
NS(=O)(=O)O | inactive
Cc1c(C(=O)O)c(O)cc2c1C(=O)c1c(O)c([C@@H]3O[C@H](CO)[C@@H](O)[C@H](O)[C@H]3O)c(O)c(O)c1C2=O | inactive
CCCCCCCCCCCCCCCC[N+](C)(C)Cc1ccccc1 | inactive
CC1(C)O[C@@H]2C[C@H]3[C@@H]4CCC5=CC(=O)C=C[C@]5(C)[C@@]4(F)[C@@H](O)C[C@]3(C)[C@]2(C(=O)CO)O1 | inactive
Nc1ccc(S(N)(=O)=O)cc1 | inactive
CN(C)CCOC(c1ccccc1)c1ccccc1 | inactive
CCCCOC(=O)c1ccc(O)cc1 | inactive
NC1CCCCC1 | inactive
CCN(CC)C(=O)c1cccc(C)c1 | inactive
CNNCc1ccc(C(=O)NC(C)C)cc1 | inactive
OC[C@H]1O[C@H](O[C@]2(CCl)O[C@H](CCl)[C@@H](O)[C@@H]2O)[C@H](O)[C@@H](O)[C@H]1Cl | inactive
